# Results taken from the supplement of paper PMC8728848.
# The full list was thinned out, with the strongest signals kept by preference.
# B1: TbCVNHOb (Tuber borchii) (protein)
# chain: MSFYASSEDVRTIEEGGRTWLVGRARRADGSWQDIKLDLDNIIGNRDGHLTWGEQNFTQSASDIRFNFEGGSNVPVLRAKLRNAAGGEQESDLNLGERLTNNNGDLVFN
# B2: LysMD3 (Homo sapiens), Q7Z3D4 (protein)
# chain: MAGRHQNRSFPLPGVQSSGQVHAFGNCSDSDILEEDAEVYELRSRGKEKVRRSTSRDRLDDIIVLTKDIQEGDTLNAIALQYCCTVADIKRVNNLISDQDFFALRSIKIPVKKFSSLTETLCPPKGRQTSRHSSVQYSSEQQEILPANDSLAYSDSAGSFLKEVDRDIEQIVKCTDNKRENLNEVVSALTAQQMRFEPDNKNTQRKDPYYGADWGIG
# Key:
# Assay in all cases: glycan array binding signal (z-score within array); higher = stronger binding
# Details in all cases: glycan notation: IUPAC condensed, linker removed
# [1] = molecular target: Fuc(a1-2)Gal(b1-3)GalNAc(b1-3)Gal(a1-4)Gal(b1-4)Glc
# Summary of the method: (§1)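 The binding signal is a Z-score computed within each array. Data were drawn from 3228 arrays in the Consortium for Functional Glycomics database, restricted to those with a known protein sequence. Scores were averaged over arrays of the same protein sequence at different concentrations or buffers, and over linkers, and negative values can be taken as non-binding.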
# [2] = molecular target: Fuc(a1-2)Gal(b1-3)GlcNAc(b1-3)Gal(b1-4)Glc
# Summary of the method: as §1
# [3] = molecular target: Fuc(a1-2)[GalNAc(a1-3)]Gal(b1-4)Glc
# Summary of the method: as §1
# Fuc(a1-3)GlcNAc = molecular target: Fuc(a1-3)GlcNAc
# Summary of the method: as §1
# [4] = molecular target: Fuc(a1-3)[Gal(b1-4)]Glc6S
# Summary of the method: as §1
# Gal(b1-3)GalNAc = molecular target: Gal(b1-3)GalNAc
# Summary of the method: as §1
# [5] = molecular target: Gal(b1-3)GalNAc(b1-4)[Neu5Ac(a2-3)]Gal(b1-4)Glc
# Summary of the method: as §1
# [6] = molecular target: Gal(b1-3)GlcNAc(b1-3)Gal(b1-4)Glc
# Summary of the method: as §1
# [7] = molecular target: Gal(b1-3)[Neu5Ac(a2-6)]GlcNAc(b1-6)Gal(b1-4)Glc
# Summary of the method: as §1
# [8] = molecular target: Gal(b1-4)GlcNAc(b1-3)Gal(b1-4)Glc
# Summary of the method: as §1
# Gal4S(b1-4)GlcNAc = molecular target: Gal4S(b1-4)GlcNAc
# Summary of the method: as §1
# Gal4S6S(b1-4)GlcNAc = molecular target: Gal4S6S(b1-4)GlcNAc
# Summary of the method: as §1
# Glc(b1-4)Glc = molecular target: Glc(b1-4)Glc
# Summary of the method: as §1
# [9] = molecular target: GlcNAc(b1-3)Gal(b1-4)GlcNAc(b1-3)Gal(b1-4)GlcNAc
# Summary of the method: as §1
# [10] = molecular target: Man(a1-2)Man(a1-2)Man(a1-3)Man
# Summary of the method: as §1
# [11] = molecular target: Man(a1-2)Man(a1-6)[Man(a1-3)]Man(a1-6)[Man(a1-2)Man(a1-2)Man(a1-3)]Man
# Summary of the method: as §1
# [12] = molecular target: Neu5Ac(a2-3)Gal(b1-4)GlcNAc(b1-3)Gal(b1-4)GlcNAc(b1-3)Gal(b1-4)GlcNAc
# Summary of the method: as §1
# [13] = molecular target: Neu5Ac(a2-6)Gal(b1-4)GlcNAc(b1-2)Man(a1-3)[GlcNAc(b1-2)Man(b1-4)GlcNAc(b1-2)Man(a1-6)]Man(b1-4)GlcNAc(b1-4)GlcNAc
# Summary of the method: as §1
# [14] = molecular target: Neu5Ac(a2-6)Gal(b1-4)GlcNAc6S
# Summary of the method: as §1
# Neu5Ac(a2-6)GalNAc = molecular target: Neu5Ac(a2-6)GalNAc
# Summary of the method: as §1
# [15] = molecular target: Neu5Ac(a2-8)Neu5Ac(a2-8)Neu5Ac(a2-3)Gal(b1-4)Glc
# Summary of the method: as §1
# GlcNAc(b1-3)GalNAc = molecular target: GlcNAc(b1-3)GalNAc
# Summary of the method: as §1
# [16] = molecular target: GlcNAc(b1-4)[GlcNAc(b1-6)]GalNAc
# Summary of the method: as §1
# GlcNAc(b1-6)GalNAc = molecular target: GlcNAc(b1-6)GalNAc
# Summary of the method: as §1
# [17] = molecular target: Man(a1-2)Man(a1-3)[Man(a1-2)Man(a1-6)]Man(a1-6)[Man(a1-2)Man(a1-2)Man(a1-3)]Man
# Summary of the method: as §1
# [18] = molecular target: Man(a1-2)Man(a1-6)[Man(a1-3)]Man(a1-6)[Man(a1-2)Man(a1-2)Man(a1-3)]Man(b1-4)GlcNAc(b1-4)GlcNAc
# Summary of the method: as §1
# [19] = molecular target: Man(a1-3)[Man(a1-6)]Man(a1-6)[Man(a1-3)]Man(b1-4)GlcNAc(b1-4)GlcNAc
# Summary of the method: as §1
# [20] = molecular target: Man(a1-3)[Man(a1-6)]Man(b1-4)GlcNAc(b1-4)GlcNAc
# Summary of the method: as §1
# [21] = molecular target: Neu5Ac(a2-3)Gal(b1-3)GlcNAc
# Summary of the method: as §1
# [22] = molecular target: Neu5Ac(a2-3)Gal(b1-3)GlcNAc(b1-2)[Neu5Ac(a2-3)Gal(b1-3)GlcNAc(b1-4)]Man(a1-6)[Neu5Ac(a2-3)Gal(b1-3)GlcNAc(b1-2)Man(a1-3)]Man(b1-4)GlcNAc(b1-4)GlcNAc
# Summary of the method: as §1
# [23] = molecular target: Neu5Ac(a2-3)Gal(b1-4)GlcNAc(b1-2)Man
# Summary of the method: as §1
# [24] = molecular target: Neu5Ac(a2-3)Gal(b1-4)GlcNAc(b1-2)Man(a1-3)[Neu5Ac(a2-6)Gal(b1-4)GlcNAc(b1-2)Man(a1-6)]Man(b1-4)GlcNAc(b1-4)GlcNAc
# Summary of the method: as §1
# [25] = molecular target: Neu5Ac(a2-3)Gal(b1-4)GlcNAc(b1-3)Gal(b1-4)GlcNAc(b1-6)[Gal(b1-3)]GalNAc
# Summary of the method: as §1
# [26] = molecular target: Neu5Ac(a2-3)Gal(b1-4)GlcNAc(b1-6)[Neu5Ac(a2-3)Gal(b1-3)]GalNAc
# Summary of the method: as §1
# [27] = molecular target: Neu5Ac(a2-3)Gal6S(b1-4)[Fuc(a1-3)]GlcNAc
# Summary of the method: as §1
# [28] = molecular target: Neu5Ac(a2-6)Gal(b1-4)GlcNAc
# Summary of the method: as §1
# [29] = molecular target: Neu5Ac(a2-6)Gal(b1-4)GlcNAc(b1-2)Man(a1-3)[Man(a1-6)]Man(b1-4)GlcNAc(b1-4)GlcNAc
# Summary of the method: as §1
# [30] = molecular target: Neu5Ac(a2-6)Gal(b1-4)GlcNAc(b1-2)Man(a1-3)[Neu5Ac(a2-3)Gal(b1-4)GlcNAc(b1-2)Man(a1-6)]Man(b1-4)GlcNAc(b1-4)GlcNAc
# Summary of the method: as §1
# [31] = molecular target: Neu5Ac(a2-8)Neu5Ac(a2-3)Gal(b1-3)GalNAc(b1-4)[Neu5Ac(a2-8)Neu5Ac(a2-3)]Gal(b1-4)Glc
# Summary of the method: as §1
# [32] = molecular target: Neu5Gc(a2-3)Gal(b1-3)[Fuc(a1-4)]GlcNAc
# Summary of the method: as §1
# [33] = molecular target: Neu5Gc(a2-3)Gal(b1-4)GlcNAc
# Summary of the method: as §1
# [34] = molecular target: Neu5Gc(a2-3)Gal(b1-4)[Fuc(a1-3)]GlcNAc
# Summary of the method: as §1
binder,measurement,setting,value
B1,glycan array binding signal (z-score),[1],0.303
same,glycan array binding signal (z-score),[2],1.56
same,glycan array binding signal (z-score),[3],-0.147
same,glycan array binding signal (z-score),Fuc(a1-3)GlcNAc,0.012
same,glycan array binding signal (z-score),[4],0.185
same,glycan array binding signal (z-score),Gal(b1-3)GalNAc,-0.117
same,glycan array binding signal (z-score),[5],-0.245
same,glycan array binding signal (z-score),[6],5.86
same,glycan array binding signal (z-score),[7],1.4
same,glycan array binding signal (z-score),[8],2.32
same,glycan array binding signal (z-score),Gal4S(b1-4)GlcNAc,0.051
same,glycan array binding signal (z-score),Gal4S6S(b1-4)GlcNAc,-0.061
same,glycan array binding signal (z-score),Glc(b1-4)Glc,-0.189
same,glycan array binding signal (z-score),[9],-0.144
same,glycan array binding signal (z-score),[10],1.35
same,glycan array binding signal (z-score),[11],-0.185
same,glycan array binding signal (z-score),[12],-0.237
same,glycan array binding signal (z-score),[13],-0.008
same,glycan array binding signal (z-score),[14],-0.275
same,glycan array binding signal (z-score),Neu5Ac(a2-6)GalNAc,-0.28
same,glycan array binding signal (z-score),[15],-0.118
B2,glycan array binding signal (z-score),GlcNAc(b1-3)GalNAc,-0.639
same,glycan array binding signal (z-score),[16],0.46
same,glycan array binding signal (z-score),GlcNAc(b1-6)GalNAc,0.427
same,glycan array binding signal (z-score),[17],0.422
same,glycan array binding signal (z-score),[18],-0.445
same,glycan array binding signal (z-score),[19],-0.113
same,glycan array binding signal (z-score),[20],-0.343
same,glycan array binding signal (z-score),[21],-0.413
same,glycan array binding signal (z-score),[22],-0.094
same,glycan array binding signal (z-score),[23],-0.604
same,glycan array binding signal (z-score),[24],0.582
same,glycan array binding signal (z-score),[25],-0.924
same,glycan array binding signal (z-score),[26],-0.226
same,glycan array binding signal (z-score),[27],-0.291
same,glycan array binding signal (z-score),[28],-0.353
same,glycan array binding signal (z-score),[29],-1.15
same,glycan array binding signal (z-score),[30],-0.438
same,glycan array binding signal (z-score),[31],1.66
same,glycan array binding signal (z-score),[32],-0.44
same,glycan array binding signal (z-score),[33],-0.032
same,glycan array binding signal (z-score),[34],-0.174
